ChEMBL document CHEMBL3988442, “University of Dundee, Small-Polar-MMV Screening Library” (2021)
Screen size: about 48,000 compounds; about 13,000 (27%) showed an effect of 50% or more. The list shows a part of the results.

Tested on: Wolbachia pipientis
Test: Anti-Wolbachia Cell-Based Screen
Type: functional
Design: scale not given: in the data most compounds retested in dose-response had high values
Conditions: 5 µM

Row | Structure (SMILES) | Percent Effect [%]
1 | CN(C)CCNC(=O)c1ccc(S(=O)(=O)N[C@@H]2CCNC2)cc1 | -7.63
2 | O=C1NCCCCC1NC(=O)N1CCCc2cc(F)ccc21 (centres undefined) | -6.196
3 | CN(C)C(=O)CCC[S+]([O-])Cc1cc(Cl)ccc1Cl (centres undefined) | 0.1259
4 | Cc1cccnc1C(=O)N1CCCCC1c1[nH]ncc1S(C)(=O)=O (centres undefined) | -7.963
5 | COc1ccc(OC)c(CN(C)c2ncc(S(N)(=O)=O)s2)c1 | -0.04358
6 | Cc1ccc(CN(CCN(C)C)Cc2ncc[nH]2)s1 | -6.049
7 | Cc1cccc(C(=O)N2CCC3(CC2)CC(c2ccccc2)C(=O)N3)c1 (centres undefined) | -4.545
8 | CCCn1ncc(C(=O)N(C)Cc2n[nH]c3c2CCC3)c1C | -0.7404
9 | CCC1CN(CC(=O)NC2(C#N)CCCC2)CCN1CCOC (centres undefined) | 2.566
10 | CCOCC(O)c1nc2c([nH]1)CC(C)(C)CNC2=O (centres undefined) | 90.67
11 | CC(C)n1cccc1C(=O)N1CC[C@@H](NC(=O)c2ccccn2)[C@H](O)C1 | 9.129
12 | O=C(NCCc1nncn1C1CC1)C1(Cc2ccccc2)CCC1 | 0.4274
13 | Cc1nc(CN2CCc3nn(C(C)C)c(=O)cc3C2)oc1C | -3.167
14 | CCc1cnc(C)nc1NCCNc1nc(C)cc(=O)[nH]1 | -6.452
15 | Cc1ccc(CNC2CCCc3c2cnn3C)s1.Cl (centres undefined) | 1.48
16 | CCCn1ncc(C(=O)N2CCN([C@H]3CCCC[C@@H]3O)CC2)c1C | 2.84
17 | c1nc2n(n1)CC(NCc1csc(-c3ccsc3)n1)CC2 (centres undefined) | -11.03
18 | Cc1ccc(C)c(C(=O)Nc2ccc(OC3CCN(C)CC3)cc2)c1 | -4.844
19 | Cc1cn[nH]c1C1COCCN1C(=O)c1cc(F)ccc1F (centres undefined) | 95.39
20 | CCOc1ccc(NC(=O)NCC(C)(O)c2cccs2)cc1 (centres undefined) | 123.8
21 | CN(CCO)C[C@@H]1CN(C(=O)c2cccc(OC(F)F)c2)C[C@@H]1CO | 95.7
22 | CN(c1cccnn1)[C@@H]1CC[C@@H]2CN(Cc3cccc(C(=O)O)c3)C[C@@H]21 | 111.9
23 | CCOC(=O)N1CCN(c2nc(NCCCO)c3ccccc3n2)CC1.Cl | 3.007
24 | CC(=O)N1CCC(C(=O)NC(C)c2cccc(OC(F)F)c2)CC1 (centres undefined) | 11.71
25 | CC(C)=CCN1C[C@H]2CC[C@@H]1CN(C(=O)c1ccc3c(c1)OCO3)C2 | 36
26 | CS(=O)(=O)CCC(=O)N1CCC(c2ccc(F)c(F)c2)CC1 | -5.239
27 | Cn1c(SCc2noc(C(C)(C)C)n2)nnc1C1CCS(=O)(=O)C1 (centres undefined) | 11.73

Row | Structure (SMILES) | Percent Effect [%]
28 | Cc1cc(NC(=O)N(C)CCN2CCN(c3ccccc3)CC2)on1 | -6.324
29 | COc1c(CNCC(O)c2cccc(F)c2)c(C(C)C)nn1C (centres undefined) | 6.756
30 | CCCS(=O)(=O)N1Cc2nccn2CC(CN2CCCC2)C1.O=C(O)C(F)(F)F (centres undefined) | -1.434
31 | CCCN1CCC(c2nc3ccc(-c4ccncc4)cn3n2)CC1.O=C(O)C(F)(F)F.O=C(O)C(F)(F)F | 100.7
32 | CC(C)(C)c1cc(C(=O)N2CCC(c3cnccn3)CC2)[nH]n1 | 96.1
33 | COc1cccc(NC(=O)NC(C)(C)c2noc(C)n2)c1 | -4.672
34 | O=C(NCCc1ccccn1)NC1CCN(c2ccccc2)C1=O (centres undefined) | 10.23
35 | CN(C)C(=O)c1cccc(CN2CCOC(Cn3cncn3)C2)c1 (centres undefined) | 102.1
36 | N#Cc1cccc(S(=O)(=O)NC(=O)COC2CCCC2)c1 | 4.791
37 | Nc1nccnc1CC1CCCN(Cc2c[nH]c3ccccc23)C1 (centres undefined) | 102
38 | O=C(CCn1cccn1)N1CCC(c2nnc(-c3ccccn3)o2)CC1 | 80.52
39 | O=C(NCCc1nnc2n1CCC2)NCC1(c2ccccc2F)CC1 | 109
40 | COc1ccccc1N1CCN(C(=O)CCn2ccnc2C)CC1(C)C | 3.273
41 | Cc1ccsc1CCNC(C)C(=O)NC1CCCC1 (centres undefined) | 3.624
42 | Cc1cnn(CC2CCCN2C(=O)c2ccc3[nH]c(=O)[nH]c3c2)c1 (centres undefined) | 143.3
43 | Cc1n[nH]c(C)c1NC(=O)CN1CCc2c(nc(C3CC3)n2C)C1 | 10.04
44 | Cc1cnn(C2CCCN(C(=O)c3ccc4c(c3)CCC4)C2)c1 (centres undefined) | 100.4
45 | CN1CCN(CC[C@@H]2CC[C@H](O)[C@@H](C(=O)Nc3ccccc3)O2)CC1 | -5.857
46 | CC(NC(=O)Cn1cccnc1=O)c1ccc(OC(F)(F)F)cc1 (centres undefined) | 5.256
47 | COCC(C)(C)NS(=O)(=O)C1CS(=O)(=O)c2ccccc21 (centres undefined) | 12.05
48 | Cc1nc2c(c(=O)n1C)CN(C(=O)C1CCCN(C(N)=O)C1)C2 (centres undefined) | 11.31
49 | Cc1nc(C)c(-c2nnc(SCC(=O)O)n2C(C)c2ccccc2)o1 (centres undefined) | 4.033
50 | CCc1nnc2n1CCN(C(=O)c1ccc(-c3ccco3)nc1C)C2 | -7.114
51 | Cc1ccccc1OCC1CCCN(C(=O)CN(C)C2CCNCC2)C1 (centres undefined) | 4.855
52 | Cn1cc(C2CC(=O)NC23CCN(c2ncc(F)cn2)CC3)cn1 (centres undefined) | -28.26
53 | CC(Oc1ccccc1C(F)(F)F)C(=O)NCC(=O)N1CCCC1 (centres undefined) | -9.214
54 | Cc1nn(C)c(N2CCOCC2)c1CNC1CCS(=O)(=O)C1 (centres undefined) | -13.17
